This is a sample that favours compounds with a hit; in the whole collection about 19% have one here.
Giardia killer: Giardia lamblia killing; Giardia lamblia trophozoite viability; activity change, % at 7.66 µM, hits read low; 340,000 tested, 0.15% active; AID 540267; in the data active = activity change below about -80%; inconclusive = between about -30% and that limit;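 also: parasites exposed to compound for two days anaerobically before the ATP read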
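Giardia trophozoites, 100 cells per well, were exposed to compounds for 48 hrs at 37 deg C under anaerobic conditions; viability was then read as ATP content by bioluminescence after 15-30 min at room temperature.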
TDP1 cell noCPT: qHTS for Inhibitors of human tyrosyl-DNA phosphodiesterase 1 (TDP1): qHTS in cells in absence of CPT | AID 686978, 2013 | Potency, µM (series often up to 46.2 µM), usual class: inhibitors | 420,000 tested, 15% active | DT40 Tdp1-/- hTDP1 cells, no CPT, ATP luminescence, 48 h; also: nearly all actives have a fitted effect of over 55% in size
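Cells were dispensed at 400 per well, compounds added by pin tool, plates incubated ≥48 hr at 37 °C, then CellTiter-Glo added for 30 min at room temperature before luminescence reading. Line: DT40 Tdp1-/- complemented with hTDP1; camptothecin omitted.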
TDP1 cell CPT: DT40-hTDP1 cell growth loss with CPT | chicken DT40 Tdp1-/-;hTDP1 cells + 20 nM CPT, ATP luminescence, 48 h | Potency, µM (top dose mostly 46.2 µM), usual class: inhibitors | AID 686979 | 420,000 tested, 12% active; also: nearly all actives have a fitted effect of over 55% in size
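Chicken DT40 Tdp1-/- cells complemented with human TDP1, 400 cells/well, exposed to compounds plus 20 nM camptothecin for at least 48 h at 37 C; viability read as ATP content by CellTiter-Glo luminescence.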
TDP1 block: blocks human tyrosyl-DNA phosphodiesterase 1 | Q9NUW8 | recombinant TDP1, AlphaScreen DNA substrate cleavage | Potency, µM (titrated, usually from 130 µM), actives largely listed as inhibitors | 350,000 tested, 0.28% active | AID 485290; also: nearly all actives have a fitted effect of over 40% in size
Target sequence (Q9NUW8 whole entry, looked up): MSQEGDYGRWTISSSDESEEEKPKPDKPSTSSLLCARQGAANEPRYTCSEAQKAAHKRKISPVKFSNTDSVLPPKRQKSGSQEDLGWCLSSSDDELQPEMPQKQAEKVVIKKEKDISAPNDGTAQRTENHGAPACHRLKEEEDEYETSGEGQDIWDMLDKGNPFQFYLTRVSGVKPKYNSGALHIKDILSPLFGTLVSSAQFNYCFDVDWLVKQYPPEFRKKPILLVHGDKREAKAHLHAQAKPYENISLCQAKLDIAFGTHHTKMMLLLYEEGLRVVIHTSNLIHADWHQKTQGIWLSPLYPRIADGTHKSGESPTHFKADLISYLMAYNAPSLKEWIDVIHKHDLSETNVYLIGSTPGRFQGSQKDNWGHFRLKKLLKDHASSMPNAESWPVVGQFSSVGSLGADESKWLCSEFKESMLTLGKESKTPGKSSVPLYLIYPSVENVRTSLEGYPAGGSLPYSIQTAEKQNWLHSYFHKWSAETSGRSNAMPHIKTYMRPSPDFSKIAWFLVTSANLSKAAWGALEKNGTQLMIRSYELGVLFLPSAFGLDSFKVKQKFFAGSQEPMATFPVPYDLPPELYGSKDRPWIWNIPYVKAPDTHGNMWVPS
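Compounds were preincubated with Tdp1 (1 nM final) for 15 min at room temperature before substrate (15 nM final) started a 5 min reaction; beads (10 ug/ml final) were then added for 10 min before AlphaScreen detection.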
IL1B secr inh: blocks inflammasome-driven IL-1 beta release. AID 743279. activity change, % at 57.5 µM. 360,000 tested, 4.7% active. THP-1 LPS/ATP IL-1B secretion, AlphaLISA, 16 h; hits give low values; in the data active = activity change below about -50%; inconclusive = mostly about -30% to -49%
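Secreted IL-1B measured by AlphaLISA bead assay after 16 h compound exposure of THP-1 cells; compounds (final up to 57.5 uM) added 1 h before LPS (250 ng/mL) and ATP (1.25 mM) stimulation; lower signal means less secretion.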
ELG1 DNA repair: ELG1-dependent DNA repair inhibition; AID 504467; 330,000 tested, 2.3% active; HEK293T ELG1-luciferase reporter, luminescence, 16 h; DNA damage induced by 5-fluorouridine; Potency, µM (top dose mostly 46.1 µM), actives largely listed as inhibitors; also: nearly all actives have a fitted effect of over 55% in size
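Cells (2,000 per well) received 5-fluorouridine plus test compound or DMSO and were incubated 16 hr at 37 °C, 5% CO2. Luciferase activity was read by luminescence 30 min after ONE-Glo addition; signal suppression marked inhibition of damage-induced ELG1 function.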
Hits are given with their value; n = inactive; u = inconclusive; x = no result given; [ ] = dose if it differs, or a comment. Unless noted, calls follow the shape of the dose curve; as a rule, active = well fitted curve in the direction sought with a large enough effect; inconclusive = small, poorly fitted or top-dose-only effect, or another doubt; inactive = no such curve, though single readings can be large; an effect the other way counts as inactive or inconclusive.

SMILES	Giardia killer	TDP1 cell noCPT	TDP1 cell CPT	TDP1 block	IL1B secr inh	ELG1 DNA repair
Cc1ccc(CCNS(=O)(=O)c2ccc3c(c2)CCN3C(=O)CCC(=O)O)cc1	x	n	n	n	x	x
COc1ccc(/C=C2\SC(=O)N(CCNC(=O)Cn3cnnn3)C2=O)cc1	n	n	n	n	n	u
Cc1[nH]n(-c2ccccc2)c(=O)c1/C=C1\C=NN=C1c1ccccc1	n	n	n	n	x	u
CC(C)(C)c1csc(NC(=O)c2ccccc2O)n1	n	u	n	x	-83	u
Cn1c(NC(=O)c2ccccc2)c(-c2cccs2)c(=O)c2ccccc21	n	16.4µM	14.6µM	n	n	n
Cc1ccc(-c2nc(CS(=O)CC(=O)NCc3ccc4c(c3)OCO4)c(C)o2)cc1 (centres undefined)	n	16µM	u	x	n	n
CN(C)S(=O)(=O)N1CCC(Oc2cccc(C(=O)N3CCSCC3)c2)CC1	n	n	n	n	n	n
CN(Cc1ccc(F)cc1)C(=O)c1cccc(S(=O)(=O)N2CCN(c3ccc(F)cc3)CC2)c1	n	14.6µM	16.4µM	n[0.505 µM]	-57.8	u
COc1cc(CN2CCN(S(=O)(=O)c3ccc(NC(C)=O)cc3)CC2)cc(OC)c1OC	x	x	x	n	x	x
O=C(Nc1ccc(N2CCOCC2)cc1)c1cc2c(s1)CCCC2	n	u	u	n	-79.3	n
O=S(=O)(c1ccccc1)N1CCC(O)(CSc2ccc(Cl)cc2)CC1	n	26µM	u	n	u	n
COc1ccccc1-c1cc(C(F)(F)F)nc(S(=O)(=O)CCCC(=O)N2CCOCC2)n1	n	2.3µM	2.6µM	n	-118	u
CCCC(=O)N(CCN(Cc1ccccc1)C(=O)CCC)Cc1ccccc1	n	23µM	u	n	n	u
CCc1nc(N2CCN(C(=S)NCCCOC)CC2)c2c3c(sc2n1)CCCC3	n	16µM	16µM	x	u	u
CCOC(=O)CSc1nc(-c2cccs2)nc2c1c(=O)n(C)c(=O)n2C	n	n	u	x	n	n
COc1ccccc1CNC(=O)Cc1c[nH]c2ccccc12	n	n	n	n	n	n
CSC[C@H]1CN(c2ccc(Br)cc2)C(=O)[C@@H]1CC(=O)Nc1ccc(Br)cc1	x	u	n	x	n	x
Cc1ccc2nc(Nc3nc(CSc4nnc(C)s4)cc(=O)[nH]3)nc(C)c2c1	n	14.6µM	u	n	-87.6	n
C[C@H]1CN(C2CCCCC2)C(=O)[C@@H]1CC(=O)Nc1ccc(Br)cc1	x	n	n	x	n	x
CCCCC(=O)Nc1nc(C)c(-c2csc(Nc3cc(Cl)ccc3OC)n2)s1	n	u	u	n	n	u
CC1CCCCN1C(=O)CSc1nnc(-c2cccc(Cl)c2)o1 (centres undefined)	x	u	16µM	n	x	x
COc1ccccc1C(=O)Nc1cccc(NC(=O)c2ccccc2C)c1	n	u	u	x	-70	u
Cc1cccc(C)c1NC(=O)C(c1ccccc1)N(C)CCc1ccccc1 (centres undefined)	x	18.4µM	u	x	n	x
CSc1nc2sc3c(c2c(=O)n1-c1ccccc1)CCC(C(C)(C)C)C3 (centres undefined)	x	0.92µM	u	x	x	x
CCC(c1nnnn1-c1ccc2c(c1)OCCO2)N1CCN(c2ccc(F)cc2)CC1 (centres undefined)	x	16.4µM	14.6µM	x	n	x
SMILES	Giardia killer	TDP1 cell noCPT	TDP1 cell CPT	TDP1 block	IL1B secr inh	ELG1 DNA repair
CC(=O)N1CCCc2cc(S(=O)(=O)CCC(=O)N3CCN(c4cccc(C)c4)C(C)C3)ccc21 (centres undefined)	n	u	21µM	n	n	21µM
CCCNC(=O)COC(=O)c1cc2c(=O)n3ccccc3nc2s1	n	u	n	n	n	u
CC(C)OC(=O)[C@@H]1CC[C@H](C)[C@@H](CCC[C@@H]2CC=C[C@H](CC#N)O2)O1	x	x	x	n	x	x
N#Cc1c(N)nc(-c2ccccc2)nc1-c1ccccc1	n	n	n	n	n	n
O=C1CCCC=C1[C@@H](O)C1CCCCC1	x	x	x	n[21 µM]	x	x
Cc1cc(C(=O)COC(=O)c2cccnc2Cl)c(C)n1CC1CCCO1 (centres undefined)	u	u	23.1µM	n	n	u
O=C(CSc1nc2ccc(NC(=O)c3ccccc3C(=O)O)cc2s1)Nc1ccc(F)c([N+](=O)[O-])c1	n	n	n	n[0.0935 µM]	-60.7	u
CCOC(=O)C1(C)CCN1C(=O)c1ccc(N(C)C)cc1 (centres undefined)	x	n	n	x	n	x
CC(C)C[C@H](NC(=O)[C@H](CO)NC(=O)[C@@H]1CCCN1C(=O)[C@H](Cc1ccc(O)cc1)NC(=O)[C@H](CC(C)C)NC(=O)[C@H](CC(C)C)NC(=O)[C@@H]1CCCN1C(=O)[C@@H](NC(=O)[C@H](CO)NC(=O)[C@H](CO)NC(=O)[C@H](CO)NC(=O)[C@H](CO)NC(=O)[C@@H]1CCCN1C(=O)[C@@H](NC(=O)[C@@H](N)CO)C(C)C)[C@@H](C)O)C(=O)N[C@@H](C)C(=O)N[C@@H](CC(C)C)C(=O)N1CCC[C@H]1C(=O)N[C@@H](C)C(=O)N1CCC[C@H]1C(=O)O	x	x	x	n	x	x
CCc1cc(C(=O)Nc2c(C)nn(Cc3ccccc3Cl)c2C)no1	x	u	u	n	x	x
COc1cc(OC)cc(C(=O)Nc2ccc(N3CCOCC3)cc2N2CCOCC2)c1	n	u	n	n	n	n
CC(NC(=O)/C(=C\c1ccco1)NC(=O)c1ccccc1Br)C(=O)O (centres undefined)	n	n	n	n	n	n
CN(C(=O)c1ccccc1)C(=O)c1ccccc1	x	n	n	x	n	x
O=C(COc1ccc(S(=O)(=O)NC2CCCCC2)cc1Cl)NCc1ccc2c(c1)OCO2	n	u	u	n	n	n
O=C(Nc1ccc(Br)cc1)c1cccc(-n2cnnn2)c1	n	n	u	n	n	u
Cc1cc(O)c(C(c2ccc(Cl)cc2)N2CCN(c3ccccc3)CC2)c(=O)n1Cc1ccco1 (centres undefined)	x	n	n	n	x	x
CC(C)CN(C(=O)COC(=O)/C=C/c1ccc(Cl)c(Cl)c1)c1c(N)n(Cc2ccccc2)c(=O)[nH]c1=O	n	u	u	n	u	n
O=C(COC(=O)c1nn(CCO)c(=O)c2ccccc12)Nc1ccc(Cl)c(Cl)c1	n	n	n	n	n	n
O=C(CC1Sc2ccccc2NC1=O)Nc1cccnc1 (centres undefined)	n	n	n	n	n	n
C[C@H](OC(=O)N1CCN(C(c2ccccc2)c2ccccc2)CC1)[C@@H]1O[C@@]2(C)CCC[C@H]1O2	n	u	u	n	n	n
CCc1ccc2c(c1)C(c1ccc([N+](=O)[O-])cc1)=NNC(c1ccc(Br)cc1)=N2	n	u	13µM	n	n	n
O=C(NNc1ccccc1)Nc1ccccc1F	n	7.3µM	u	n	n	n
O=C1CN(C(=O)c2ccccc2)c2ccccc2N1	n	n	n	n	n	n
CCc1ccc(NS(=O)(=O)c2ccc3[nH]cc(C(=O)N(C)Cc4ccco4)c(=O)c3c2)cc1	n	14.6µM	u	x	n	n
O=C(Nc1ccc(Br)cn1)c1ccc2ccccc2c1	n	15µM	u	x	n	u
Cc1ccc2oc(-c3ccc(NC(=O)c4cccnc4)cc3)nc2c1	n	20.6µM	u	n	n	u
COc1cc2c(cc1OC)C(c1cccs1)N(C(=S)NC(C)C)CC2 (centres undefined)	n	15µM	u	n	n	n

Source: PubChem (National Center for Advancing Translational Sciences (NCATS))
